High-throughput results deposited in PubChem BioAssay by several laboratories.
A selection: hits, their analogues and other compounds. The true share with any hit is near 3.9%.
NTR1 agonist: NTR1 (human) agonism; activation, % at 20 µM; actives 0.17% (n = 330,000); P30989; NTR1-U2OS beta-arrestin-GFP spot imaging, agonist mode; AID 493036;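 active = activation at or above 40% of the spot to cytoplasm intensity ratio, with at least 20 cells analyzed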
SUMO HTRF inh: SUMOylation inhibition; AID 2006; P63279; actives 0.36% (n = 290,000); HTRF SUMOylation assay, SAE1/SAE2 + UBC9, in vitro; inhibition, % at 35 µM; in the data active = inhibition above about 50%, passing the limit was not always enough
Target sequence (P63279 whole entry, looked up): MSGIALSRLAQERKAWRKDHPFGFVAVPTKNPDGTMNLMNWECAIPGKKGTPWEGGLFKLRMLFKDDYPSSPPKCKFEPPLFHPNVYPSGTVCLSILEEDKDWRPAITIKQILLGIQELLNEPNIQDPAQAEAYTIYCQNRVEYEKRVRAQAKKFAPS
H9c2 protect: myocardial damage modulation in H9c2 cells; actives 0.63% (n = 360,000); H9c2 cardiomyocytes, H2O2 injury protection, ATPLite, 2 h; protection from H2O2 cell death, % at 20 µM;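 active = compounds giving at least 50% protection of heart cells from peroxide-induced death in the single-dose screen, raw or plate-pattern-corrected value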
ALR inh: blocks human ALR sulfhydryl oxidase activity; purified ALR, DTT oxidation, H2O2 HRP-luminol luminescence; inhibition, % (no concentration beside the values); actives 3.8% (n = 290,000); AID 485317;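 active = mean replicate inhibition above about 79%, with every replicate also reaching it, limit read from the data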
Target sequence (P55789 whole entry, looked up): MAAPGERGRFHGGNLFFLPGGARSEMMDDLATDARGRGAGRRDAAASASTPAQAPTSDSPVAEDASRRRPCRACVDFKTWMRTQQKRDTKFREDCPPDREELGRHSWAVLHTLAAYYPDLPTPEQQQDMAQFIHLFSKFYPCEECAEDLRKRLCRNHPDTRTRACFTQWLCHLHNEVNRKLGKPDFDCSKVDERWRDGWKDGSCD
Large screens that a line does not name were inactive.

S=C1Cc2ccccc2N1	SUMO HTRF inh 60 (no result: NTR1 agonist, ALR inh)
O=c1[nH]c2c(c3c1CCCC3)CCCC2	H9c2 protect 74.4
O=C(O)CCCN1C(=O)/C(=C\c2ccc(-c3nc4ccccc4s3)o2)SC1=S	ALR inh 94
O=C(Nc1cccc2cccnc12)c1ccccc1Cl	none (no result: SUMO HTRF inh)
CCN(CC(=O)NCCCN1CCOCC1)S(=O)(=O)c1ccc(Cl)cc1	none
CC(C)(C)c1[nH]c2ccccc2c1/C=N/O	ALR inh 99
Cc1ccc(C(=O)NC2CCN(C(=O)NC3CCCCC3)CC2)cc1	none (no result: NTR1 agonist, ALR inh)
COc1ccc2c(c1)cc(C(=O)O)n2C	none
CC(Sc1nc2ccccc2s1)C(=O)NCc1ccc2c(c1)OCO2 (configuration not stated)	ALR inh inconclusive
C=CCc1cccc(/C=N/NC(=O)C(C)Nc2cccc(C)c2)c1O (configuration not stated)	none
CC1(C)CC(=O)c2cc(OCC(=O)O)ccc2O1	none
COc1cccc(OC)c1C(=O)OCC(=O)N1CCC(Cc2ccccc2)CC1	none (no result: SUMO HTRF inh)
CCc1ccc(NC(=O)CCS(=O)(=O)c2cccc3nsnc23)cc1	none
Cc1noc(C)c1NC(=O)Nc1ccc2c(c1)C(=O)N([C@H](C)CO)C[C@H](C)[C@@H](CN(C)S(C)(=O)=O)O2	none (no result: SUMO HTRF inh, ALR inh)
Cc1cccc(S(=O)(=O)NC(=O)C2(C)CCN2C(=O)C2(c3ccc(Cl)cc3)CC2)c1 (configuration not stated)	none (no result: NTR1 agonist, SUMO HTRF inh, ALR inh)
Cc1nc(Nc2ccccc2)sc1C	ALR inh 99
Cc1cc(-c2nc3ccccc3[nH]2)ccc1N	ALR inh 98
O=C1C(=O)N(Cc2cccs2)c2ccccc21	none
CC(=O)Nc1ccc(SCC(=O)c2cc(C)ccc2C)cc1	ALR inh 98
COc1ccc(/C=N/NC(=O)CC(=O)NCCc2ccccc2)cc1OC	none
O=C(COC(=O)/C=C/c1cnc2ccccc2n1)NCC(F)(F)F	ALR inh 91
CNC(=S)NNC(=O)c1sc2cc(C(F)(F)F)cnc2c1-c1cccnc1	ALR inh 88.3
Cc1ccc(NC(=O)CSc2nc(O)c(Cc3ccccc3)c(=O)n2-c2ccccc2)cc1	ALR inh 99
CCC(C)c1ccc(OCC(=O)NNC(=O)C2CCCCC2)cc1 (configuration not stated)	none
CCOC(=O)/C(C)=N/Nc1nc(-c2ccc(NC(C)=O)cc2)cs1	ALR inh 98.9
Cc1onc(-c2ccccc2)c1C(=O)NCC1CCN(C(=O)c2c(-c3ccccc3)noc2C)CC1	none
COc1cc(/C=N/NC(=O)c2cc[n+]([O-])cc2)ccc1O	ALR inh 99
S=c1nc(-c2cc(Cl)cc(Cl)c2)[nH][nH]1	ALR inh 98
CCOC(=O)N1CCC(NC(=O)C2CCCN(Cc3nc(-c4cccc(Cl)c4)oc3C)C2)CC1 (configuration not stated)	none
COc1ccc(NC2CCCN(C(=O)CCCn3cncn3)C2)cc1OC (configuration not stated)	ALR inh 94
COC(=O)/C=C/C(=O)N1CCN(c2ccccc2)CC1	ALR inh 96.8 (no result: NTR1 agonist)
O=C1CCCc2c1sc1nc3n(c(=O)c21)CCCCC3	none
Cc1cc(C)nc(SCc2ccc(C(=O)NN=C3CCCC3)cc2)n1	none
COc1ccc(CCOC(=O)c2ccc(NC(=O)CC#N)cc2)cc1	ALR inh 89
C=CCn1c(-c2ccc(N)cc2)nc2ccccc21	ALR inh 95
CCOC(=O)C1CCCN(c2c(NCCCN(CC)c3cccc(C)c3)c(=O)c2=O)C1 (configuration not stated)	ALR inh 98.0
C/C(=N\NC(=O)c1cccc(S(=O)(=O)N2CCCC2)c1)c1cccs1	none
O=S(=O)(Nc1ccc2c(c1)OCO2)c1ccccc1	none
COc1ccccc1NC(=O)c1ccc(NC(=O)CSc2ncccn2)cc1	none
O=C(CSc1nnc(-c2ccco2)c(-c2ccco2)n1)c1ccccc1	ALR inh 99
O=C(NCC(c1ccco1)N1CCOCC1)c1cccc(Cl)c1 (configuration not stated)	none (no result: SUMO HTRF inh)
O=C(N/N=C/c1ccc(O)cc1)c1cccc(C(F)(F)F)c1	ALR inh 98
